Assay outcomes as filed in PubChem BioAssay.
Rows were chosen to be rich in hits. Some 1.9% of all compounds tested hit in one or more screens of this group.
HTR5A inv ag: HTR5A inverse agonists in luminescence cell assay, primary screen, counter-screen for OPRM1-OPRD1 heterodimer inverse agonist project, full-deck HTS; inhibition, % at 9.3 µM; AID 504634, 2011; hit rate 0.083% among 340,000; HTR5A cell line, inverse agonism; 5-hydroxytryptamine receptor 5A (Homo sapiens), P47898; in the data active means inhibition mostly above about 23%, no sharp cut-off; inactive means mostly below about 18%;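 further: 0% = cells with DMSO and 100% = no-cell wells with DMSO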
MsrA inh: bovine MsrA enzyme inhibitors, primary screen, biochemical, absorbance, HTS. Methionine sulfoxide reductase A (Bos taurus). purified bovine MsrA, absorbance read-out. inhibition, % at 15.5 µM. hit rate 0.75% among 360,000. AID 651718, 2012;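 further: 0% = vehicle wells with enzyme and 100% = reference inhibitor wells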
OPRM1-OPRD1 inv: inverse agonists of MOR-DOR heterodimerization, primary screen, cell-based, luminescence; Mu-type opioid receptor (Homo sapiens) + Delta-type opioid receptor (Homo sapiens), …; cell-based MOR-DOR heterodimer luminescence, inverse agonism; inhibition, % at 9.3 µM; hit rate 0.21% among 340,000; AID 504357, 2011; in the data active means inhibition above about 22%, passing the limit was not always enough;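 further: 0% = cells with DMSO and 100% = wells without cells with DMSO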
Target sequence (P35372 whole entry, looked up): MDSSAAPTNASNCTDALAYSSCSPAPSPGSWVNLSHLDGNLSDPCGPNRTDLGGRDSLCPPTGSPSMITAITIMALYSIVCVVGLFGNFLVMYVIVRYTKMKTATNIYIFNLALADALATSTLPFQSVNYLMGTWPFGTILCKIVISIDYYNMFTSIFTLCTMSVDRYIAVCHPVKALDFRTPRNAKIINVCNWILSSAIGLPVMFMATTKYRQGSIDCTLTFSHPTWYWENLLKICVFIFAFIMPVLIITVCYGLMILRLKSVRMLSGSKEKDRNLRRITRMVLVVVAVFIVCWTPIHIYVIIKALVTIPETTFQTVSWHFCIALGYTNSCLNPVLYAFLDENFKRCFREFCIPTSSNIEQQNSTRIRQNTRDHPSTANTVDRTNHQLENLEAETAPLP
Target sequence (P41143 whole entry, looked up): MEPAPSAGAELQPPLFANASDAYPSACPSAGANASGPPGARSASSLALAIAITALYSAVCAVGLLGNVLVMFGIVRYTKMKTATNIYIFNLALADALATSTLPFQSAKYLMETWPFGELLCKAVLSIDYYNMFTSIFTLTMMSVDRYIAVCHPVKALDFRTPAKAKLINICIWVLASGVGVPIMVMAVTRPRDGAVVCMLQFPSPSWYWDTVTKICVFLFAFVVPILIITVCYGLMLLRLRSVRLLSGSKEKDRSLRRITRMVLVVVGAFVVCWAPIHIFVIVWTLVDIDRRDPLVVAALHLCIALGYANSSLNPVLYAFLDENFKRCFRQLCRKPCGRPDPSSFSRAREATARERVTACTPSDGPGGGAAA
HTR5A ag: HTR5A agonists in luminescence cell assay, primary screen, counter-screen for OPRM1-OPRD1 heterodimer agonist project, full-deck HTS. hit rate 0.61% among 340,000. cell-based. activation, % at 9.3 µM; in the data active means activation mostly above about 9.5%, no sharp cut-off; inactive means mostly below about 7.6%;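 further: 0% = cells with vehicle only and 100% = reference agonist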
OPRM1-OPRD1 ag: agonists of OPRM1-OPRD1 heterodimerization, primary screen, cell-based, luminescence; Mu-type opioid receptor (Homo sapiens) + Delta-type opioid receptor (Homo sapiens), …; cells; activation, % at 9.3 µM; hit rate 0.3% among 340,000; AID 504326, 2011; in the data active means activation above about 18%;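 further: 0% = vehicle-treated cells and 100% = reference agonist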
bovine MsrA act: bovine MsrA enzyme activators, primary screen, biochemical, absorbance, HTS. purified bovine MsrA, absorbance read-out. hit rate 0.3% among 360,000. Methionine sulfoxide reductase A (Bos taurus). AID 602163, 2012. activation, % at 10.6 µM; in the data active means activation above about 7.5%;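 further: 0% = vehicle and 100% = reference activator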
MsrA inh confirm: bovine MsrA inhibitors, retest, confirmation, biochemical, absorbance, HTS. shares compounds with MsrA inh. purified bovine MsrA, absorbance read-out. inhibition, % at 15.5 µM. hit rate 41% among 2,300. AID 651822, 2012;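 further: coupled to thioredoxin reductase with NADPH and selenocystamine and DMSO as substrate; 0% = vehicle only and 100% = full effect of reference inhibitor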
Active calls of the source: *. Unless noted, no stated cut-off is given here; in the data, active means inhibition above about 4.5%; inactive means the rest.

COc1cccc(CNC(=O)[C@H]2CCCN2)c1 was read as MsrA inh -1.
`Cc1ccc(-c2nnc(Nc3ccc(C(=O)N(C)C)cc3)c3ccccc23)cc1S(=O)(=O)NCC1CCCO1` (stereo not given) gave HTR5A inv ag 10, MsrA inh 4.7*, OPRM1-OPRD1 inv 10, HTR5A ag 4, OPRM1-OPRD1 ag -2, bovine MsrA act -3 and MsrA inh confirm 3.
Screening CC(C)NC(=O)OC[C@H]1O[C@H](C#Cc2ccc(C(C)(C)C)cc2)C=C[C@H]1O returned MsrA inh 1.
Screening COc1cc(/C=C(\C#N)C(=O)NCC2CCCO2)ccc1OCC(=O)O (stereo not given) returned MsrA inh 5.5*, bovine MsrA act -6 and MsrA inh confirm 4.
`N#C/C(=C\N1CCN(Cc2ccc3c(c2)OCO3)CC1)c1nc2ccccc2s1` gave HTR5A inv ag -14, MsrA inh 2, OPRM1-OPRD1 inv -6, HTR5A ag 5, OPRM1-OPRD1 ag 1 and bovine MsrA act -2.
`COc1cccc(-c2nc3ccccc3c(=O)o2)c1` gave HTR5A inv ag 1, MsrA inh 1, OPRM1-OPRD1 inv 7, HTR5A ag -2, OPRM1-OPRD1 ag -1 and bovine MsrA act -4.
COC(=O)CSC1=C(C#N)C(=O)NC(c2ccccc2)S1 (stereo not given) was read as HTR5A inv ag 0, MsrA inh 6.1*, OPRM1-OPRD1 inv 10, HTR5A ag -1, OPRM1-OPRD1 ag -2, bovine MsrA act -19 and MsrA inh confirm 4.8*.
Screening Cc1ccc(N=Cc2ccc(N(C)C)cc2)cc1 returned HTR5A inv ag 3, MsrA inh 6.5*, OPRM1-OPRD1 inv 7, HTR5A ag -1, OPRM1-OPRD1 ag -1, bovine MsrA act -5 and MsrA inh confirm 4.
For CCN(CC)S(=O)(=O)c1ccc(NC(=O)CCC2CCCCC2)cc1 the results were HTR5A inv ag -33, MsrA inh 1, OPRM1-OPRD1 inv -52, HTR5A ag 3, OPRM1-OPRD1 ag 9 and bovine MsrA act -2.
Screening CCCCc1c(-c2ccccc2OC)ncn1Cc1ccc(F)c(F)c1 returned MsrA inh 0.
`C=CCN=C1NC(c2cccc(F)c2)C(C(=O)OC)=C(C)N1Cc1ccccc1C(F)(F)F` (stereo not given) gave MsrA inh -1.
For Cc1ccccc1-c1n[nH]c(=S)n1/N=C/C=C/c1ccco1 the results were HTR5A inv ag 24, MsrA inh 4.7*, OPRM1-OPRD1 inv -2, HTR5A ag 0, OPRM1-OPRD1 ag 0, bovine MsrA act 0 and MsrA inh confirm 5.
`COCc1cc(Sc2ccc(Cl)cc2)nc(-c2ccccc2)n1` gave HTR5A inv ag 9, MsrA inh 0, OPRM1-OPRD1 inv -3, HTR5A ag 2, OPRM1-OPRD1 ag 1 and bovine MsrA act -3.
`O=C(NCC1CCN(C(=O)C(=O)c2cccs2)CC1)c1ccncc1` gave MsrA inh 0.
Screening CCCn1c(SC/C(O)=C(\C#N)c2nc3ccccc3[nH]2)n[nH]c1=O returned HTR5A inv ag 5, MsrA inh 4.7*, OPRM1-OPRD1 inv 20, HTR5A ag 6, OPRM1-OPRD1 ag -4, bovine MsrA act -5 and MsrA inh confirm 2.
Screening Cc1nc2ccccc2c(=O)n1/N=C/c1cn(-c2ccccc2)nc1-c1cccs1 returned HTR5A inv ag 17, MsrA inh 14*, OPRM1-OPRD1 inv -15, HTR5A ag 4, OPRM1-OPRD1 ag 3, bovine MsrA act -5 and MsrA inh confirm 4.9*.
For CCN(c1ccccc1)S(=O)(=O)c1nnc(NC(=O)c2ccco2)s1 the results were HTR5A inv ag 7, MsrA inh 5.9*, OPRM1-OPRD1 inv 1, HTR5A ag -2, OPRM1-OPRD1 ag 0, bovine MsrA act -8 and MsrA inh confirm 5.3*.
For COc1cc2c(cc1OC)/C(=C/C(C)=O)OC2 the results were MsrA inh 6.9* and MsrA inh confirm 4.
Cc1ccc(OCCN2C(=O)C(=O)c3cc(C)ccc32)cc1 was read as HTR5A inv ag 7, MsrA inh 1, OPRM1-OPRD1 inv 23, HTR5A ag 0, OPRM1-OPRD1 ag -4 and bovine MsrA act 0.
CCOC(=O)c1ccc(N)cc1 was read as HTR5A inv ag -44, MsrA inh -2, OPRM1-OPRD1 inv 8, HTR5A ag 2, OPRM1-OPRD1 ag -1 and bovine MsrA act 1.
`COc1ccc(/C=N/NC(=O)c2cc(-c3ccccc3)nc3ccccc23)c(C(=O)O)c1OC` gave HTR5A inv ag 22, MsrA inh 4.7*, OPRM1-OPRD1 inv 10, HTR5A ag -6, OPRM1-OPRD1 ag -2, bovine MsrA act -4 and MsrA inh confirm 2.
Cc1ccc(/C=C(\C#N)C(=O)NCC2CCCO2)o1 (stereo not given) was read as HTR5A inv ag 4, MsrA inh 5.2*, OPRM1-OPRD1 inv -13, HTR5A ag -1, OPRM1-OPRD1 ag 2, bovine MsrA act -10 and MsrA inh confirm 4.6*.
CCCc1cc2c(OC)ccc(O)c2c(=O)n1C was read as MsrA inh 0.
For O=C(NCc1ccco1)c1ccc(=O)oc1 the results were HTR5A inv ag -17, MsrA inh 7.9*, OPRM1-OPRD1 inv 10, HTR5A ag -3, OPRM1-OPRD1 ag -2, bovine MsrA act -6 and MsrA inh confirm 6.2*.
For O=C(CCN1C(=O)S/C(=C\c2ccccc2)C1=O)N1CCOCC1 the results were HTR5A inv ag 14, MsrA inh 5.7*, OPRM1-OPRD1 inv 16, HTR5A ag -3, OPRM1-OPRD1 ag -3, bovine MsrA act 3 and MsrA inh confirm 3.
CCN(c1ccccc1)S(=O)(=O)c1c[nH]c2ccc([N+](=O)[O-])cc12 was read as HTR5A inv ag 13, MsrA inh 1, OPRM1-OPRD1 inv 3, HTR5A ag -3, OPRM1-OPRD1 ag -1 and bovine MsrA act 3.
Screening O=C1C(C=NCCCn2ccnc2)=C(O)c2ccccc21 returned HTR5A inv ag -16, MsrA inh 4.7*, OPRM1-OPRD1 inv 8, HTR5A ag 2, OPRM1-OPRD1 ag -1, bovine MsrA act -9 and MsrA inh confirm 2.
